# Experimental data from ChEMBL document CHEMBL2218924, “A broad activity screen in support of a chemogenomic map for kinase signalling research and drug discovery” (Biochem J, 2013).
# Target: T1, CDK9/cyclin T1 (Homo sapiens) (UniProt O60563+P50750)
# Details: at 1 µM
row,SMILES,residual activity [%]
1,Nc1n[nH]c2nnc(-c3c(-c4ccccc4)nn4ccccc34)cc12,98
2,Cc1nc2cc3nc(-c4cccs4)cnc3cc2n1C,109
3,N#Cc1cnc2cnc(NCc3cccnc3)cc2c1Nc1ccc(F)c(Cl)c1,93
4,Nc1nc(Nc2ccc(S(N)(=O)=O)cc2)nn1C(=S)Nc1c(F)cccc1F,0
5,Oc1ccc(-c2nc(-c3ccc(F)cc3)c(-c3ccncc3)[nH]2)cc1,94
6,Cn1nc2c3c(cccc31)C(=O)c1ccccc1-2,94
7,COc1cccc(-c2cc(=O)c3ccccc3o2)c1N,104
8,CC[n+]1c(/C=C/N(C)c2ccccc2)n(-c2ccccc2)c2ccc(-c3nc4ccccc4s3)cc21,119
9,O=[N+]([O-])c1ccc(-c2nc(-c3ccc(F)cc3)c(-c3ccncc3)[nH]2)cc1,103
10,CCC(=O)Nc1ccc2ncnc(Nc3cccc(Br)c3)c2c1,102
11,CCOc1cc2ncnc(Nc3cccc(Br)c3)c2cc1OCC,94
12,c1ccc(-c2n[nH]c3c2oc2ccccc23)cc1,88
13,Nc1ccc2ncnc(NCCc3ccc(Oc4ccccc4)cc3)c2c1,94
14,CN(C)c1ccc(/C=C2\C(=O)Nc3ccccc32)cc1,107
15,O=Nc1c(-c2c(O)[nH]c3ccccc23)[nH]c2ccccc12,26
16,Cc1cncc2cccc(S(=O)(=O)N3CCCN(C(=O)CN)C[C@H]3C)c12,92

row,SMILES,residual activity [%]
1,O=C(Nc1cccc(Nc2nccc(Nc3cccc(C(F)(F)F)c3)n2)c1)C1CC1,89
2,CO[C@H]1C[C@@H]2CC[C@@H](C)[C@@](O)(O2)C(=O)C(=O)N2CCCC[C@H]2C(=O)O[C@H]([C@H](C)C[C@@H]2CC[C@@H](O)[C@H](OC)C2)CC(=O)[C@H](C)/C=C(\C)[C@@H](O)[C@@H](OC)C(=O)[C@H](C)C[C@H](C)/C=C/C=C/C=C/1C,120
3,CCN(CC)C(=O)c1ccc(Nc2nc(OCC3CCCCC3)c3nc[nH]c3n2)cc1,46
4,Oc1c2ccccc2c2c3c(cccc13)N=N2,96
5,O=C1NC(=O)/C(=C\c2ccc3nccnc3c2)S1,60
6,Cc1cc(Nc2nc(-c3ccccc3)nc3ccccc23)n[nH]1,76
7,COc1ccc(OC)c2c(=S)c3ccccc3[nH]c12,95
8,O=c1c2ccccc2[nH]c(=S)n1CCN1CCC(=C(c2ccc(F)cc2)c2ccc(F)cc2)CC1,100
9,Cn1cc(/C=C2\C(=O)Nc3ccc(S(N)(=O)=O)cc32)c2ccccc21,62
10,CC(C)n1cnc2/c(=N/c3cccc(Cl)c3)nc(NCCO)[nH]c21,63
11,COc1cc2ncnc(N3CCN(C(=O)Nc4ccc(Oc5ccccc5)cc4)CC3)c2cc1OC,94
12,O=c1cc(-c2cccc3c2Sc2ccccc2S3)oc(N2CCOCC2)c1,100
13,CN(C)CCCn1cc(C2=C(c3c[nH]c4ccccc34)C(=O)NC2=O)c2ccccc21,17
14,COc1cc2ncnc(Nc3ccc(Oc4ccccc4)cc3)c2cc1OC,99
15,Cc1cc2ncc(-c3ccccc3)nc2cc1C,105
16,NC(=O)c1ccc2[nH]c(-c3ccc(Oc4ccc(Cl)cc4)cc3)nc2c1,81

# Target: T1, CDK9/cyclin T1 (Homo sapiens)
# Details: at 10 µM
row,SMILES,residual activity [%]
1,Nc1n[nH]c2nnc(-c3c(-c4ccccc4)nn4ccccc34)cc12,92
2,Cc1nc2cc3nc(-c4cccs4)cnc3cc2n1C,102
3,N#Cc1cnc2cnc(NCc3cccnc3)cc2c1Nc1ccc(F)c(Cl)c1,100
4,Nc1nc(Nc2ccc(S(N)(=O)=O)cc2)nn1C(=S)Nc1c(F)cccc1F,-1
5,Oc1ccc(-c2nc(-c3ccc(F)cc3)c(-c3ccncc3)[nH]2)cc1,65
6,Cn1nc2c3c(cccc31)C(=O)c1ccccc1-2,90
7,COc1cccc(-c2cc(=O)c3ccccc3o2)c1N,108
8,CC[n+]1c(/C=C/N(C)c2ccccc2)n(-c2ccccc2)c2ccc(-c3nc4ccccc4s3)cc21,125
9,O=[N+]([O-])c1ccc(-c2nc(-c3ccc(F)cc3)c(-c3ccncc3)[nH]2)cc1,24
10,CCC(=O)Nc1ccc2ncnc(Nc3cccc(Br)c3)c2c1,86
11,CCOc1cc2ncnc(Nc3cccc(Br)c3)c2cc1OCC,82
12,c1ccc(-c2n[nH]c3c2oc2ccccc23)cc1,78
13,Nc1ccc2ncnc(NCCc3ccc(Oc4ccccc4)cc3)c2c1,107
14,CN(C)c1ccc(/C=C2\C(=O)Nc3ccccc32)cc1,93
15,O=Nc1c(-c2c(O)[nH]c3ccccc23)[nH]c2ccccc12,11
16,Cc1cncc2cccc(S(=O)(=O)N3CCCN(C(=O)CN)C[C@H]3C)c12,71
17,O=C(Nc1cccc(Nc2nccc(Nc3cccc(C(F)(F)F)c3)n2)c1)C1CC1,79

row,SMILES,residual activity [%]
1,CO[C@H]1C[C@@H]2CC[C@@H](C)[C@@](O)(O2)C(=O)C(=O)N2CCCC[C@H]2C(=O)O[C@H]([C@H](C)C[C@@H]2CC[C@@H](O)[C@H](OC)C2)CC(=O)[C@H](C)/C=C(\C)[C@@H](O)[C@@H](OC)C(=O)[C@H](C)C[C@H](C)/C=C/C=C/C=C/1C,98
2,CCN(CC)C(=O)c1ccc(Nc2nc(OCC3CCCCC3)c3nc[nH]c3n2)cc1,8
3,Oc1c2ccccc2c2c3c(cccc13)N=N2,55
4,N#CC(C#N)=C(N)/C(C#N)=C/c1ccc(O)cc1,86
5,O=C1NC(=O)/C(=C\c2ccc3nccnc3c2)S1,14
6,Cc1cc(Nc2nc(-c3ccccc3)nc3ccccc23)n[nH]1,29
7,COc1ccc(OC)c2c(=S)c3ccccc3[nH]c12,83
8,O=c1c2ccccc2[nH]c(=S)n1CCN1CCC(=C(c2ccc(F)cc2)c2ccc(F)cc2)CC1,97
9,Cn1cc(/C=C2\C(=O)Nc3ccc(S(N)(=O)=O)cc32)c2ccccc21,55
10,CC(C)n1cnc2/c(=N/c3cccc(Cl)c3)nc(NCCO)[nH]c21,24
11,COc1cc2ncnc(N3CCN(C(=O)Nc4ccc(Oc5ccccc5)cc4)CC3)c2cc1OC,48
12,O=c1cc(-c2cccc3c2Sc2ccccc2S3)oc(N2CCOCC2)c1,89
13,CN(C)CCCn1cc(C2=C(c3c[nH]c4ccccc34)C(=O)NC2=O)c2ccccc21,3
14,Cc1cccc(-c2[nH]c(C(C)(C)C)nc2-c2ccc3c(c2)OCO3)n1,98
15,COc1cc2ncnc(Nc3ccc(Oc4ccccc4)cc3)c2cc1OC,93
16,Cc1cc2ncc(-c3ccccc3)nc2cc1C,85
17,NC(=O)c1ccc2[nH]c(-c3ccc(Oc4ccc(Cl)cc4)cc3)nc2c1,78
